Assay outcomes: PubChem, several laboratories
Hits are enriched below; roughly 4.2% of the tested compounds scored in any of these assays.
TIM10 inh: growth inhibitors of isogenic TIM10 control yeast, primary screen, counter-screen for tim10-1 yeast inhibitor project, luminescence, uHTS; 330,000 tested, 1.4% active; inhibition, % at 10 µM; S. cerevisiae TIM10 strain growth, BacTiter-Glo luminescence, 24 h;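 active means inhibition of 40% or more at the single tested concentration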;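 further: wild-type TIM10 isogenic control strain grown at permissive 25 °C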
V-ATPase pHluor: regulators of yeast V-ATPase proton pumping, primary screen, pHLuorin cytosolic pH fluorescence | response, % at 10 µM | S. cerevisiae | 350,000 tested, 0.37% active; in the data active means response mostly above about 7.3%, no sharp cut-off; inactive means mostly below about 5.4%; further: actives read high
tim23-1 inh: growth inhibitors of tim23-1 mutant yeast, primary screen, luminescence, uHTS; S. cerevisiae tim23-1 growth, BacTiter-Glo luminescence, 24 h; inhibition, % at 20 µM; 330,000 tested, 1.3% active;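 active means growth inhibition of the mutant yeast at or above 50%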;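 further: temperature-sensitive mutant grown at 25 °C; plate controls were DMSO-treated mutant yeast for no effect and medium wells lacking yeast for full effect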
tim10-1 inh: growth inhibitors of tim10-1 mutant yeast, primary screen, luminescence, uHTS. AID 463190, 2010. inhibition, % at 20 µM. 330,000 tested, 2.2% active. S. cerevisiae tim10-1 ts strain growth, BacTiter-Glo, 24 h;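 active means inhibition of at least 40%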;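 further: mutant grown at 25 °C; 0% = DMSO wells with yeast and 100% = wells holding no yeast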
NALP1 inh: NALP1 inflammasome inhibitors in reconstituted yeast, colorimetric, S. cerevisiae, triplicate retest; inhibition, % at 10 µM; 280,000 tested, 0.61% active; S. cerevisiae NALP1/ASC/caspase-1 growth, X-gal OD620, 72 h; in the data active means inhibition mostly above about 24%, no sharp cut-off; inactive means mostly below about 32%
NALP3 yeast inh: NALP3 inflammasome inhibitors in reconstituted yeast, primary screen, luminescence, uHTS | Yeast reconstituted NLRP3/ASC/caspase-1, beta-gal luminescence, 24 h | inhibition, % at 10 µM | 330,000 tested, 0.39% active;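 active means inhibition of 50% or more; inactive means inhibition below 50%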;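 further: plate controls were induced DMSO wells for no effect and uninduced yeast grown without galactose for full effect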
tim10-1 confirm: growth inhibitors of tim10-1 mutant yeast, confirmation, single concentration, luminescence, S. cerevisiae; shares compounds with tim10-1 inh; S. cerevisiae tim10-1 ts strain growth, BacTiter-Glo, 24 h; inhibition, % at 20 µM; 7,400 tested, 56% active;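 active means inhibition of yeast growth at or above a set limit in either of two repeat tests at 20 µM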;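 further: tim10-1 mutant grown at permissive 25 °C to find synthetic lethal compounds; 0% = DMSO yeast wells and 100% = medium wells without yeast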
Active calls of the source: *; . = no result shown.

SMILES	TIM10 inh	V-ATPase pHluor	tim23-1 inh	tim10-1 inh	NALP1 inh	NALP3 yeast inh	tim10-1 confirm
COc1ccc2c(c1)C1C=CCC1C(c1cc3c(cc1Br)OCO3)N2 (centres undefined)	29	1	28	51*	1	9	38*
CC1=CC(C)(C)NC(=S)N1c1ccc2ccccc2c1	30	0	34	13	16	26	.
O=C(c1ccc2nc(N3CCCCC3)sc2c1)N1CCN(c2ccccn2)CC1	37	-1	49	51*	.	27	35*
CCCOc1ccccc1OCC(=O)Nc1ccc(S(=O)(=O)N2CCCCC2)cc1	7	0	31	41*	.	14	32*
C=CCn1c(SCc2ccc(C#N)cc2)nnc1-c1cccc(Cl)c1	23	-2	41	46*	16	14	23
O=C(NC1CCCCCC1)C1c2ccccc2C(=O)N1Cc1cccnc1 (centres undefined)	-2	3	-2	13	22	2	.
O=C(COc1ccc(Cl)cc1Cl)Nc1ccc(S(=O)(=O)NC2=NCCCCC2)cc1	39	6	13	44*	27	4	39*
CCOC(=O)N1CCN(C2=C(NS(=O)(=O)c3ccccc3)C(=O)c3ccccc3C2=O)CC1	25	-2	34	55*	-1	15	15
Cc1ccc(S(=O)(=O)N2CCC(C(=O)N3CCN(c4ccccn4)CC3)CC2)cc1	8	2	15	19	5	-6	.
CC(=O)Nc1ccc(S(=O)(=O)NNC(=O)COc2cccc3ccccc23)cc1	-10	1	8	8	23	5	.
CCN(CC)S(=O)(=O)c1cc(OC)ccc1N=Nc1ccc(O)c2ncccc12	23	-4	39	44*	10	30	42*
CCOc1ccc2c(C)c(Cl)c(=O)oc2c1	-11	0	18	-9	10	31	.
CC(C)(C)N(Cc1ccccc1)C(=O)COC(=O)/C=C/c1ccc2c(c1)OCO2	7	0	3	8	.	13	.
CC(C)C(OC(=O)c1ccco1)C(=O)NC1CCCCC1 (centres undefined)	7	-1	7	12	12	9	.
Cc1ccc(C)c(NC(=S)NNC(=O)c2csc(C(C)C)c2)c1	22	4	17	40*	-2	10	34*
N/C(=N\OC(=O)CCCOc1ccc(Cl)cc1Cl)c1ccccn1	40	1	21	59*	-11	23	39*
Cc1ccc(S(=O)(=O)NC(CC(=O)NCc2ccco2)c2ccco2)cc1 (centres undefined)	-5	2	12	-4	22	12	.
COc1ccc(C(C(=O)NC2CCCC2)N(C(=O)c2ccoc2C)c2ccc(C)c(C)c2)cc1 (centres undefined)	35	3	24	41*	14	-11	17
COc1ccc(NC(=O)CSC2=NN3CCCC(=O)N=C3S2)c(OC)c1	-7	3	12	18	10	11	.
C[C@]12CC[C@H](OC(=O)CCC(=O)O)CC1=CCC1C2CC[C@@]2(C)C1CC[C@@H]2N (some centres undefined)	-1	-2	4	12	.	8	.
CCOC(=O)c1ccc(NS(=O)(=O)c2ccc(Cl)nc2)cc1	16	.	13	4	2	15	.
Cc1nc2c3cc(F)ccc3n(CCN3CCCCC3)c2s1	18	-2	9	17	3	-12	.
Cc1ccc(S(=O)(=O)CCC(=O)N(CCCN2CCOCC2)c2nc3ccccc3s2)cc1	35	-1	18	42*	.	32	42*
O=C(c1ccc(CS(=O)Cc2cccc(Cl)c2)o1)N1CCN(c2ccc(F)cc2)CC1 (centres undefined)	.	3	.	.	.	.	.
COc1ccccc1NS(=O)(=O)c1cc(NC(=O)CN2C(=O)NC3(CCCC3)C2=O)ccc1C	-1	2	-5	8	.	12	.
SMILES	TIM10 inh	V-ATPase pHluor	tim23-1 inh	tim10-1 inh	NALP1 inh	NALP3 yeast inh	tim10-1 confirm
COc1ccccc1NC(=S)N1CCN(c2nc(-c3ccccc3)cs2)CC1	18	1	25	47*	-7	9	29
O=C(NC(=S)NC1C2CC3CC(C2)CC1C3)C12CC3CC(CC(C3)C1)C2 (centres undefined)	39	-3	35	46*	10	0	15
O=C(NCc1cccnc1)c1ccc(-c2cc(Cl)ccc2Cl)o1	15	-1	33	40*	14	17	30
CC(C)NC(=O)C1CC(=O)N(CCc2ccc(F)cc2)C1 (centres undefined)	.	1	.	.	.	.	.
O=c1c2ccccc2sc2ccc(C#CC3(O)CCCCC3)cc12	28	1	44	41*	.	3	35*
O=C(c1ccc(SCc2cccc(Br)c2)c([N+](=O)[O-])c1)N1CCN(c2ccccn2)CC1	23	2	21	30	-3	5	.
Nc1nc(-c2ccc(F)cc2)cs1	1	2	22	-2	14	13	.
Cc1ccc(CNC(=O)[C@]2(C)CCC[C@@]3(C)C4CC[C@@]5(C)C[C@]4(CCC32)CC5=O)cc1 (some centres undefined)	-41	-4	6	-37	.	35	.
CC(C)n1c(O)c(N=NC(=O)Cn2ccc(C(F)(F)F)n2)c2ccccc21	15	-4	8	44*	-6	-11	28
O=Cc1ccc2ccc3cccnc3c2n1	9	8	30	42*	11	3	8
CC(=O)Oc1ccc(-c2nc(-c3cccnc3)no2)cc1	33	2	42	43*	9	34	49*
O=C(Nc1ncnc2sc3c(c12)CCCCC3)c1ccco1	11	-2	-17	7	10	12	.
O=[N+]([O-])c1ccccc1/C=C/C=N/n1c(-c2ccccc2)n[nH]c1=S	36	5	29	42*	25	17	36*
O=C(NCc1cccc(F)c1)c1ccc(N2C(=O)Cn3c(cc4sccc43)C2=O)cc1	15	-1	14	1	12	8	.
CN(C(=O)CSc1nnc(Nc2ccccc2F)s1)C1CCS(=O)(=O)C1 (centres undefined)	1	-3	8	8	.	8	.
COc1cc(C(C)=O)ccc1OCCCN1CCC(Cc2ccccc2)CC1	4	0	-9	-14	.	26	.
c1coc(C2Nc3cccc4cccc(c34)N2)c1	38	.	45	41*	5	12	35*
COc1ccc(N2C(=O)CC(Sc3nnc(-c4ccccc4)o3)C2=O)cc1 (centres undefined)	39	0	41	53*	10	18	55*
COc1ccc(C)cc1S(=O)(=O)N(CC(=O)Nc1ccc2c(c1)OCCO2)Cc1ccccc1	27	-1	40	27	17	-14	.
